Compound activity from PubChem.
Sampled rows, rich in hits. Any-hit rate of the full collection: about 11%.
WT yeast gro inh: growth inhibition of WT yeast, mitochondrial fusion screen. mitochondrial fusion phenotypic screen, WT strain. inhibition, % at 10 µM. actives 2.1% (n = 190,000). AID 1362; in the data active = inhibition above about 58%; tested in S. cerevisiae
Autophagy mod: autophagy modulation, high-content screen. actives 0.98% (n = 190,000). MEF GFP-LC3 puncta imaging; test concentration mostly 10 µM. calls only at 10 µM (by protocol);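 active = percentage of spot-positive cells more than 3 SD above its plate mean, without a fluorescence outlier flag or 80% toxicity; inconclusive = no clear call, values can overlap the other calls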;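 note: spot-positive cell cutoff set from DMSO-treated cells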
INS promoter inh: TRM-6 insulin promoter activity inhibition | TRM-6 cells (human fetal islet line), insulin promoter-eGFP reporter, imaging; reporter expression induced with tamoxifen | inhibition, % at 2 µM | actives 0.9% (n = 130,000);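 active = inhibition above the mean plus 3 SD, with well images judged a real hit on visual review, cut at about 60% in these data, passing the limit was not always enough; inconclusive = inhibition over the cutoff but images rejected on review; inactive = inhibition not above the cutoff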
Insulin prom up: MIN6 insulin promoter up-regulation; AID 1625; actives 0.3% (n = 190,000); MIN6 insulin promoter-GFP reporter, high-content imaging; stronger effect = higher value; z-score at 5 µM;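 active = z-score above 3 at 5 µM with at least 500 cells counted in the well; inconclusive = wells under 500 cells, flagged as cytotoxic or low count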
L major viab: reduces viability of Leishmania major promastigotes; resazurin fluorescence viability; inhibition, % at 10 µM; actives 9% (n = 200,000); AID 1063; in the data active = inhibition above about 50%;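 note: promastigotes grown with compound for 44 hours at 28 °C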
The depositor's hits bear a star.

Screening O=C(CCCN1C(=O)c2cccc3cccc(c23)C1=O)NC1CCS(=O)(=O)C1 (centres undefined) returned WT yeast gro inh 4, Autophagy mod inactive, Insulin prom up -0.1 and L major viab -2.
CCOC(=O)c1c(NC(=O)CCC(=O)N(CC)CC)sc2c1CC(C)(C)OC2 was read as Insulin prom up 0.61.
For CC(=O)Nc1ccc(-c2nnn(CC(=O)Nc3ccc4c(c3)OCO4)n2)cc1Cl the results were WT yeast gro inh -11, Autophagy mod active, Insulin prom up 0 and L major viab 0.
Cc1ccc(COc2ccc(/C=N/O)cc2)cc1 was read as WT yeast gro inh -9, Autophagy mod inactive, INS promoter inh 0, Insulin prom up -0.09 and L major viab 58*.
For CCN1C(=O)/C(=C2/C=Cc3ccccc3N2C)OC1=S the results were WT yeast gro inh -15, Autophagy mod inactive, INS promoter inh -17, Insulin prom up 0.83 and L major viab -4.
For N#Cc1ccccc1/C=N/Nc1nc(-c2ccccc2)c2cc(Br)ccc2n1 the results were WT yeast gro inh -8, Autophagy mod inactive, INS promoter inh 17, Insulin prom up -0.61 and L major viab 11.
Screening COCCCNC(=O)c1ccccc1-c1cc(C)no1 returned Insulin prom up 0.29.
CCOc1cc(C(=S)N2CCOCC2)ccc1OS(=O)(=O)c1ccccc1 was read as WT yeast gro inh -3, Autophagy mod inactive, INS promoter inh -34, Insulin prom up 0.7 and L major viab -4.
Screening CCC/C=N/NC(=O)c1[nH]c2c([N+](=O)[O-])cccc2c1C returned WT yeast gro inh -3, Autophagy mod inactive, INS promoter inh -24, Insulin prom up 0.29 and L major viab -8.
`O=C(CSc1nc2ccccc2c(=O)n1-c1ccccc1)NCc1ccco1` gave WT yeast gro inh 6, Autophagy mod inactive, Insulin prom up 0.7 and L major viab 61*.
Screening COc1ccc(Oc2c(C)oc3c(CN4CCOCC4)c(O)ccc3c2=O)cc1 returned WT yeast gro inh 2, Autophagy mod inactive, INS promoter inh -4, Insulin prom up -0.24 and L major viab 6.
Screening CCOC(=O)N1CCC(NC(=O)c2cccs2)CC1 returned Insulin prom up 0.34.
For O=C(NC1CC2CCCC(C1)N2CC(=O)N1CCCc2ccccc21)C1CCCCC1 (centres undefined) the results were WT yeast gro inh -16, Autophagy mod inactive, INS promoter inh 38 and L major viab 57*.
Screening Cn1cccc1Cc1nnc(SCC(=O)Nc2ccc(Cl)cc2)n1-c1ccc(F)cc1 returned WT yeast gro inh 7, Autophagy mod active, Insulin prom up 0.84 and L major viab 4.
O=C(COC(=O)c1ccc([N+](=O)[O-])s1)NC(=O)NCc1ccccc1 was read as WT yeast gro inh 10, Autophagy mod inactive, Insulin prom up 0.07 and L major viab 93*.
Screening Cc1ccc2cc(/C=N/NC(=O)c3ccc(F)cc3)c(Cl)nc2c1 returned WT yeast gro inh 3, Autophagy mod inactive, INS promoter inh 56 and L major viab -4.
For CN(C)/C=N/c1cc(=O)[nH]c(=O)n1C the results were WT yeast gro inh 23, Autophagy mod inactive, INS promoter inh 38, Insulin prom up 0.38 and L major viab -7.
For CCOC(=O)C1=C(Cn2cnc3ccccc32)NC(=O)NC1c1cc(C)ccc1C (centres undefined) the results were WT yeast gro inh 16, Autophagy mod inactive, INS promoter inh 3, Insulin prom up -0.21 and L major viab 17.
`Cc1cc(C)cc(N(CC(=O)N/N=C/c2ccncc2)S(=O)(=O)c2ccccc2)c1` gave WT yeast gro inh -13, Autophagy mod inactive, INS promoter inh 7, Insulin prom up -0.11 and L major viab 75*.
`CCOC(=O)c1c(/N=C/c2ccc(O)cc2O)sc2c1CCC2` gave WT yeast gro inh 15, Autophagy mod inactive, INS promoter inh -47, Insulin prom up 1.3 and L major viab 24.
CCc1ccc(NC(=O)C(C)OC(=O)c2ccc(NS(=O)(=O)c3ccc(C)c([N+](=O)[O-])c3)cc2)cc1 (centres undefined) was read as WT yeast gro inh -4, Autophagy mod inactive, INS promoter inh -38, Insulin prom up -0.05 and L major viab 64*.
CCC(=O)NC(=S)Nc1ccc(NC(=O)COc2ccccc2)cc1 was read as WT yeast gro inh 0, Autophagy mod inactive, Insulin prom up -0.38 and L major viab 4.
`COc1ccc(OC)c(-c2csc(NC(=O)CSc3ccc([N+](=O)[O-])cc3)n2)c1` gave WT yeast gro inh 33, Autophagy mod inactive, INS promoter inh -13, Insulin prom up 0 and L major viab 85*.
`Cc1cccc(N2CCN(C(=O)CN3C(=O)C4CC=CCC4C3=O)CC2)c1C` (centres undefined) gave WT yeast gro inh 12, Autophagy mod inactive, INS promoter inh 0, Insulin prom up -0.53 and L major viab 1.
Screening CCCn1c(SCC(=O)Nc2nnc(C)s2)nnc1-c1ccoc1C returned WT yeast gro inh 1, Autophagy mod inactive, Insulin prom up 0.33 and L major viab -6.
For Cc1cccc(NC(=O)CCN2CCN(C/C=C/c3ccccc3)CC2)c1 the results were WT yeast gro inh 12, Autophagy mod inactive, INS promoter inh 6, Insulin prom up -0.37 and L major viab 91*.
`O=C(COc1ccc(Cl)cc1)NCCN1CCCCC1` gave WT yeast gro inh 0, Autophagy mod inactive, INS promoter inh -23 and L major viab 24.
For Cc1nn(-c2ccccc2)c(Cl)c1C(=O)OC(C)C(=O)NC(=O)NC1CCCCC1 (centres undefined) the results were WT yeast gro inh 69*, Autophagy mod inactive, INS promoter inh 22, Insulin prom up 1.2 and L major viab 2.
CN(C)N1C(=O)CC(NNC(=O)c2ccncc2)C1=O (centres undefined) was read as WT yeast gro inh -11, Autophagy mod inactive, INS promoter inh 12, Insulin prom up -0.07 and L major viab -2.
CC(=O)Oc1ccc(Cl)cc1/C=C/c1ccc2ccccc2n1 was read as WT yeast gro inh 31, Autophagy mod inactive, Insulin prom up 0.43 and L major viab 55*.
COC(=O)COc1ccccc1/C=C1/NC(=O)NC1=O was read as WT yeast gro inh 8, Autophagy mod inactive, INS promoter inh -69, Insulin prom up -0.71 and L major viab 53*.
`CSc1nc2sc3c(c2c(=O)[nH]1)CCC(C)C3` (centres undefined) gave WT yeast gro inh 5, Autophagy mod inactive, INS promoter inh 18 and L major viab 1.
COc1ccccc1Nc1nc(NCc2ccco2)c2ccccc2n1 was read as Insulin prom up -2.2.
Screening CC1CN(C2CCN(S(=O)(=O)c3ccc(F)cc3)CC2)CC(C)O1 (centres undefined) returned WT yeast gro inh 43, Autophagy mod inactive, Insulin prom up -0.73 and L major viab 91*.
